Laboratory results from PubChem BioAssay AID652183 (National Center for Advancing Translational Sciences (NCATS), 2013).
Records with an inconclusive call do not appear. Activity calls are given as the source filed them. The call rests on the fitted dose curve; in most records, active means well fitted inhibition curve with a large enough effect; inconclusive means small, poorly fitted or top-dose-only effect; inactive means no such curve, though single readings can be large or run the other way.

Experiment: qHTS Assay for Lipid Storage Modulators: Differentiation Assay against Probe and Analogs
Settings: 3T3-L1 adipocyte differentiation, BODIPY lipid imaging, 8 d; series mostly up to 20 µM; activity change, negative = inhibition: at the top concentration
Text: Storing lipids as a reservoir for energy or the anabolism of elementary metabolites is a common feature of probably all cells and is conserved from bacteria to humans. The universal cellular lipid storage organelle is the so-called lipid storage droplet (LD). Although ubiquitous, LDs share a simple structure composed of a hydrophobic core that harbors the storage lipids, which is shielded by a droplet-specific phospholipid monolayer to which proteins are attached. The current model of LD biogenesis involves an incorporation of the lipid core into the membrane leaflets of the endoplasmic reticulum (ER) followed by a subsequent budding-like maturation of a LD, which ultimately pinches off. Once released, LD volume can increase by localized lipogenesis or fusion of existing droplets. Storage lipids are re-mobilized enzymatically by lipase activity. Lipase regulation in the adipocyte is heavily studied and involves multiple components including catecholamine signaling, the LD-associated proteins Perilipin and comparative gene identification-58 (CGI-58) and at least two lipases named hormone sensitive lipase (HSL) and adipocyte triglyceride lipase (ATGL). LD regulation outside of the adipocyte is poorly understood and only few components are known. However, there is an urgent need to learn more about ectopic fat depots as mislocalized storage of lipids, for example in the liver or muscle, is an eminent health problem associated with insulin resistance or the metabolic syndrome. We developed a laser-scanning cytometer assay to enable 1,536-well screening and combined the results of the small molecules screen with an RNAi database based on lipid storage. […] NIH Chemical Genomics Center [NCGC] MLPCN Grant: MH085686 Assay Submitter (PI): Mathias Beller, Max-Planck-Institut fur Biophysikalische Chemie
3T3L1 cells were obtained from ATCC (CL-173). Pre-adipocyte medium (PM-1), differentiation medium (DM-2) and after adipocyte medium (AM-1) were purchased from Zen-Bio (# PM-1-L1, DM-2-L1, AM-1-L1). 200 uL of PM-1containing 3,000 cells was dispensed into each well of a 96-well plate (Corning, #3340), and the assay plates were incubated at 37 °C, 95% humidity and 5% CO2 for 3-5 days. The differentiation of pre-adipocyte to adipocyte was induced by removing the pre-adipocyte medium and replacing with 200 uL of differentiation medium. 1 uL of compounds at different concentrations dissolved in differentiation medium were added to the assay plates, along with medium exchange for differentiation to test their effects on adipocyte differentiation. The final DMSO concentration was 0.5%.Triacsin C (Sigma-Aldrich T-4540), an inhibitor of long-chain fatty acyl CoA synthetase that blocks synthesis of triglycerides, was used as a positive control for lipid under-storage. […]

| SMILES | activity change, negative = inhibition | Potency |
| --- | --- | --- |
| CCOc1ccc(CCNC(=O)c2cc3sccc3n2CCN(C)C)cc1OCC | -57.2% (inactive) | – |
| CCOc1ccc(CCNC(=O)c2cc3ccccc3n2Cc2ccccn2)cc1OCC | – | 12.6 µM (active) |
| CCOc1ccc(CCNC(=O)c2cc3sccc3n2Cc2ccc(F)cc2F)cc1OCC | -77.8% (inactive) | – |
| CCOC(=O)C1CCN(C(=O)C2(NC(=O)Nc3ccccc3Cl)CCCC2)CC1 | 56% (inactive) | – |
